1 molecule from the supplement of paper PMC4466140 can be followed below.

B1: unnamed (peptide)
chain: WRPRIVPILPYITRL

One test deals with SpBzz1-D2. Kind of test: SPOT peptide array binding signal intensity (averaged, normalized) (arbitrary units (background-subtracted, floor 0; scale differs between SH3 domains)); higher = stronger binding of the SH3 domain to the peptide. In outline: (§1)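 The binding signal is the normalized, background-subtracted spot intensity averaged over replicates; its arbitrary units differ between domains. It was obtained by incubating 10 μg/ml GST-fused SH3 domains from four yeast species overnight at 4°C in TBS-based blocking buffer on cellulose membranes with synthetic 15-mer peptides, cysteines replaced by serines, then detecting with anti-GST antibody, HRP anti-mouse secondary and luminol.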
B1: the “SPOT peptide array binding signal intensity” value was found to be 1.5.

For a further test, the target named is SpCyk3. The description is as above. In outline:
as §1
Take B1: the “SPOT peptide array binding signal intensity” value was found to be 10.

The target of another test is SpHof1. Described as above. In outline:
as §1
On to B1, for which the “SPOT peptide array binding signal intensity” value is 14.5.

In the next test the target is SpHof1-2. The description is as above. The method, boiled down: as §1
Turning to B1, the “SPOT peptide array binding signal intensity” value was 18.5.

The target in a further test is SpHof1-3. The description is as above. In outline:
as §1
Turning to B1, the “SPOT peptide array binding signal intensity” value is 328.

A further test concerns the target SpHse1. The test is described as above. The method, boiled down: as §1
For B1, the “SPOT peptide array binding signal intensity” value is 315.

A further test addresses SpLsb1. The description is as above. The method, boiled down: as §1
Turning to B1, the “SPOT peptide array binding signal intensity” value is 3.

The next test deals with SpLsb4. Described as above. In outline: as §1
On to B1, for which the “SPOT peptide array binding signal intensity” value was 157.

The target in another test is SpMyo1. The description is as above. In outline:
as §1
With B1, the “SPOT peptide array binding signal intensity” value was 107.

In another test the target is SpNbp2. The test is described as above. In outline: as §1
With B1, the “SPOT peptide array binding signal intensity” value was 55.5.

A further test has as its target SpPex13. The description is as above. In outline:
as §1
Take B1: the “SPOT peptide array binding signal intensity” value was determined as 6.5.

A further test addresses SpRvs167. The test is described as above. In outline:
as §1
Regarding B1, the “SPOT peptide array binding signal intensity” value stood at 167.

The target of a further test is SpSla1-D1-D2. The test is described as above. In outline:
as §1
On to B1, for which the “SPOT peptide array binding signal intensity” value was ≤ 0.

Another test has as its target SpSla1-D3. Described as above. In outline:
as §1
As to B1, the “SPOT peptide array binding signal intensity” value is ≤ 0.
